For 56 compounds, Potency, cell number change and outcome results are on record in PubChem BioAssay AID2685 (National Center for Advancing Translational Sciences (NCATS), 2010).

Hit rate of the full screen: of about 320,000 compounds, about 2,100 (0.66%) were called active. Another 53% or so got no clear call; they are omitted. Calls come from the whole dose curve; as a rule, active = well fitted inhibition curve with a large enough effect in the signal ratio, with a control signal flat (not every such curve was filed as active); inconclusive = small, poorly fitted or top-dose-only effect, or effect the other way, or a change in a side signal; inactive = flat fitted curve, though single readings scatter; the % refers to the signal ratio. Many of the other results were omitted from the sample, so actives are more common in it than they were.
Potency is the fitted concentration of half-maximal effect.

A short description of the test: qHTS Assay for Lipid Storage Modulators in Drosophila S3 Cells.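 For cell number change: cells counted by Cell Tracker Red CMTPX staining in the red channel.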 As to conditions: BODIPY lipid droplet fluorescence, 18-24 h, cells fed with added oleic acid; cell number change: measured here: cell count max response; series mostly up to 46.1 µM. The essentials: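 Drosophila S3 cells loaded with oleic acid (400 uM, as added) and compounds at several concentrations; lipid droplets imaged by 488-nm laser-scanning cytometry, 500–530 nm intensity and object ratio to cell channel. Percent activity normalized to 20 uM Triacsin C.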
As to `COc1cccc(-c2cccc(NC(=O)C3CCN(Cc4ccc(CO)o4)CC3)c2)c1`, the Potency result was “inactive” and the cell number change is -8.92%.
The corresponding values for `CN=Cc1nc(-c2ccccc2)oc1O` are “inactive” and 3.36%.
The corresponding values for `CCCN(CCC)Cc1c(C(=O)N/N=C/c2c[nH]c3ccccc23)nnn1-c1nonc1N` are “inactive” and 9.46%.
The corresponding values for `COc1ccc(Cl)cc1NC(=O)COC(=O)c1c(-c2ccccc2)noc1C` are “inactive” and -24.6%.
With `O=C(CCl)N1c2ccccc2OCC1c1ccccc1` (configuration not stated), the Potency entry was “inactive” and the cell number change was -20.4%.
The corresponding values for `CCC1Sc2ccc(S(=O)(=O)CCC(=O)Nc3ccc(OC(F)(F)F)cc3)cc2NC1=O` (configuration not stated) are “inactive” and 2.14%.
With `O=C(CSC1=NS(=O)(=O)c2ccccc2N1)Nc1ccccc1F`, the Potency is 6.51 µM (active) and the cell number change was found to be -3.42%.
The corresponding values for `C(=NC12CN3CN(CN(C3)C1)C2)c1ccc2c(c1)OCO2` are 25.9 µM (active) and -2.59%.
Take `CCOc1ccc(NS(=O)(=O)c2ccc(C(=O)N3CC(C)OC(C)C3)cc2)cc1` (configuration not stated): the Potency was 25.9 µM (active) and the cell number change came to -12.2%.
For `CS(=O)(=O)N1CCN(c2ccccc2NC(=O)c2ccc([N+](=O)[O-])o2)CC1`, the Potency entry is “inactive” and the cell number change was determined as -11.1%.
The corresponding values for `Cc1sc(NC(=O)/C=C/c2ccco2)c(C(=O)O)c1C` are “inactive” and 4.19%.
Consider `Cc1nc(NC2=NCN(CCCN3CCOCC3)CN2)nc2c(C)cccc12`, for which the Potency result is “inactive”.
`O=C1N(CC(=O)N2CCc3ccccc32)CCN1Cc1ccc(Cl)cc1`: the Potency result is “inactive”.
As for `CN(C)N=C1c2cc(S(=O)(=O)N(C)C)ccc2-c2ccc(S(=O)(=O)N(C)C)cc21`, the Potency result is “inactive” and the cell number change was -8.49%.
The corresponding values for `Cc1cc(C)c(-c2csc(NC(=O)/C=C/c3cccs3)n2)c(C)c1` are 16.4 µM (active) and -27.5%.
The corresponding values for `CCN(CC)c1nc2n(c(=O)n1)CCN2CC` are 5.17 µM (active) and 14.9%.
The corresponding values for `Cc1c(C(=O)NCC2COc3ccccc3O2)oc2ccc(S(=O)(=O)N3CC(C)CC(C)C3)cc12` (configuration not stated) are “inactive” and 0.959%.
On to `CC(=O)NC(CC(=O)OC(C)C(=O)Nc1ncc(Cl)cc1Cl)c1ccccc1` (configuration not stated), for which the Potency result is “inactive”.
For `O=C(Nc1ccccc1F)C1COc2ccccc2O1` (configuration not stated), the Potency result was “inactive”.
Consider `CCC(C)(C)NC(=O)C1CC(=O)N(CCc2ccc(F)cc2)C1` (configuration not stated), for which the Potency is 23.1 µM (active) and the cell number change is -4.05%.
The corresponding values for `Cc1nc(C)c(C(=O)NCc2ccccc2Cl)o1` are 8.2 µM (active) and -27.9%.
Regarding `Cc1cc[n+](CC(=O)N2CCCc3ccccc32)cc1`, the Potency entry is “inactive” and the cell number change was -2.96%.
The corresponding values for `O=C(Nc1ccc(F)cc1)N1CCOCC1` are 20.6 µM (active) and -6.86%.
`CC(C)Cn1c(/C=N/Nc2nc3ccccc3[nH]2)nc2ccccc21`: the Potency result is “inactive” and the cell number change was -7.46%.
With `S=C(Nc1ccccn1)Nc1ccccc1Cl`, the Potency entry was “inactive” and the cell number change was found to be -6.96%.
The corresponding values for `Cc1ccc(C)c(N(CC(=O)NC2CCCCC2)C(=O)c2snc(C(N)=O)c2N)c1` are “inactive” and -26.2%.
The corresponding values for `CCc1ccc(NC(=O)C/C(C)=N/NC(=O)OCc2ccc(OC)cc2)cc1` are “inactive” and 1.96%.
Consider `Cc1ccc(NC(=O)COc2coc(CN3CCc4ccccc4C3)cc2=O)c(C)c1`, for which the outcome is “inactive [at 0.0737 µM]”.
With `Cc1ccc(CSCCNC(=O)CSCc2ccc([N+](=O)[O-])cc2)cc1`, the Potency entry is “inactive”.
Regarding `CCOC(=O)N1CCN(C(=O)c2ccc3c(=O)n(CCc4ccccc4)c(=O)[nH]c3c2)CC1`, the Potency result was “inactive”.
Same read-out and setting: the value for `COc1ccc(CCNc2c(C=O)c(=O)[nH]c3ccccc23)cc1OC` was “inactive”.
Consider `Cc1ccc(SCc2ccc(C(=O)NCc3cccnc3)cc2)cc1`, for which the Potency result was “inactive” and the cell number change is 5.01%.
The corresponding values for `O=C(Nc1nc(-c2ccccn2)cs1)c1ccco1` are “inactive” and -10.5%.
On to `COc1cccc(NC(=O)C2C3C=CC4(O3)C2C(=O)N(CCCN2CCCC(C)C2)C4C(=O)NC2CCCCC2C)c1` (configuration not stated), for which the Potency result is “inactive” and the cell number change is -4.5%.
On to `Cc1ccccc1OCCCCCNCCO`, for which the Potency entry is “inactive” and the cell number change was 2.5%.
The corresponding values for `CN1CCC(N(C)C(=O)c2ccc(Cl)c(S(=O)(=O)N3CCCCC3)c2)CC1` are 14.6 µM (active) and -2.26%.
As to `O=C(c1ccccc1)c1ccc(COC(=O)c2cnccn2)cc1`, the Potency result was “inactive”.
Turning to `CCOc1ccc(C(=O)NNC(=O)c2cc(S(=O)(=O)N3CCOCC3)ccc2Cl)cc1`, the Potency is 25.9 µM (active) and the cell number change worked out at 8.57%.
Consider `COc1ccc(-n2nc(C(=O)NCC(=O)N3CCN(Cc4ccccc4)CC3)c3ccccc3c2=O)c(OC)c1`, for which the Potency result is “inactive” and the cell number change was 10.3%.
The corresponding values for `CCOC(=O)c1c(C)[nH]c(C(=O)COC(=O)c2oc3ccc(OC)cc3c2C)c1C` are “inactive” and -6.84%.
With `Cc1n[nH]c(C)c1S(=O)(=O)N1CCc2ccccc2C1`, the Potency entry was “inactive” and the cell number change is 24.8%.
Consider `CCC(C)(C)n1nnnc1C(c1ccc(N(C)C)cc1)N1CCN(C2CCCCC2)CC1` (configuration not stated), for which the Potency result is “inactive” and the cell number change was determined as 1.78%.
Regarding `COc1ccc(OC)c(C(=O)COC(=O)C(CCSC)NC(=O)COc2ccccc2)c1` (configuration not stated), the Potency entry was “inactive”.
Consider `O=c1[nH]c(C2CCCN(S(=O)(=O)c3cccc(F)c3)C2)nc2c1nnn2Cc1ccccc1` (configuration not stated), for which the Potency result is “inactive” and the cell number change was 10.8%.
The corresponding values for `COc1ccccc1CNCC(c1ccccc1)c1ccccc1` are 1.46 µM (active) and -20%.
Turning to `CS(=O)(=O)N1CCC(C(=O)Nc2ccc(Cl)c(C(F)(F)F)c2)CC1`, the Potency result is “inactive” and the cell number change is -15.8%.
On to `O=C(N/C(=C\c1ccccc1)C(=O)N1CCOCC1)c1ccco1`, for which the Potency result is “inactive” and the cell number change was 1.67%.
On to `C/C=C/COC(=O)C1=C(C)NC(=O)NC1c1ccc2c(c1)OCO2` (configuration not stated), for which the Potency entry is “inactive” and the cell number change was 9.12%.
The corresponding values for `COc1ccc(OC)c(N(CC(=O)Nc2ccc(NC(C)=O)cc2)S(C)(=O)=O)c1` are “inactive” and 18.4%.
In the case of `CC(=Nc1ccc(O)cc1)c1sc2ccccc2c1O`, the Potency entry is “inactive” and the cell number change is 0.835%.
The corresponding values for `CCCCNCCOCCSc1ccc(Cl)cc1` are “inactive” and -17.4%.
Take `O=C(O)C1CC=CCC1C(=O)Nc1cc(Cl)ccc1Cl` (configuration not stated): the Potency entry is “inactive” and the cell number change came to -10.1%.
The corresponding values for `CCOC(=O)c1c(C)n(C)c2cc([N+](=O)[O-])c(O)c([N+](=O)[O-])c12` are “inactive” and 7.01%.
The corresponding values for `Cc1ccc[n+](CC(=O)c2ccc(Cl)cc2)c1` are “inactive” and 2.36%.
For `COc1ccc(S(=O)(=O)Nc2c(NC3CCCCC3)c3ccccc3oc2=O)cc1Cl`, the Potency result is “inactive” and the cell number change was -20.1%.
The corresponding values for `CC(C)C(C(=O)NCC1CCCO1)N(C(=O)CNS(=O)(=O)c1ccccc1)c1ccc(F)cc1` (configuration not stated) are “inactive” and 10.5%.
